Source: ChEMBL document CHEMBL3988442, “University of Dundee, Small-Polar-MMV Screening Library” (2021)
For some of these results: Measured potencies and affinities stand elsewhere.

Key:
Set-up in all cases: scale not given: direction of the effect not stated beside the values
[1] = target: Protein translocase subunit SecA (Escherichia coli (strain K12)) (UniProt P10408); test: Assay to Identify E. coli SecA ATPase Inhibitors; type: functional; conditions: 30 µM
[2] = target: T1, Ubiquitin-activating enzyme e1, putative (Leishmania donovani (strain BPK282A1)) (UniProt E9BSI1); test: Leishmania donovani Ubiquitin Activating Enzyme (LdE1); type: functional; conditions: 30 µM
T1 sequence (whole entry): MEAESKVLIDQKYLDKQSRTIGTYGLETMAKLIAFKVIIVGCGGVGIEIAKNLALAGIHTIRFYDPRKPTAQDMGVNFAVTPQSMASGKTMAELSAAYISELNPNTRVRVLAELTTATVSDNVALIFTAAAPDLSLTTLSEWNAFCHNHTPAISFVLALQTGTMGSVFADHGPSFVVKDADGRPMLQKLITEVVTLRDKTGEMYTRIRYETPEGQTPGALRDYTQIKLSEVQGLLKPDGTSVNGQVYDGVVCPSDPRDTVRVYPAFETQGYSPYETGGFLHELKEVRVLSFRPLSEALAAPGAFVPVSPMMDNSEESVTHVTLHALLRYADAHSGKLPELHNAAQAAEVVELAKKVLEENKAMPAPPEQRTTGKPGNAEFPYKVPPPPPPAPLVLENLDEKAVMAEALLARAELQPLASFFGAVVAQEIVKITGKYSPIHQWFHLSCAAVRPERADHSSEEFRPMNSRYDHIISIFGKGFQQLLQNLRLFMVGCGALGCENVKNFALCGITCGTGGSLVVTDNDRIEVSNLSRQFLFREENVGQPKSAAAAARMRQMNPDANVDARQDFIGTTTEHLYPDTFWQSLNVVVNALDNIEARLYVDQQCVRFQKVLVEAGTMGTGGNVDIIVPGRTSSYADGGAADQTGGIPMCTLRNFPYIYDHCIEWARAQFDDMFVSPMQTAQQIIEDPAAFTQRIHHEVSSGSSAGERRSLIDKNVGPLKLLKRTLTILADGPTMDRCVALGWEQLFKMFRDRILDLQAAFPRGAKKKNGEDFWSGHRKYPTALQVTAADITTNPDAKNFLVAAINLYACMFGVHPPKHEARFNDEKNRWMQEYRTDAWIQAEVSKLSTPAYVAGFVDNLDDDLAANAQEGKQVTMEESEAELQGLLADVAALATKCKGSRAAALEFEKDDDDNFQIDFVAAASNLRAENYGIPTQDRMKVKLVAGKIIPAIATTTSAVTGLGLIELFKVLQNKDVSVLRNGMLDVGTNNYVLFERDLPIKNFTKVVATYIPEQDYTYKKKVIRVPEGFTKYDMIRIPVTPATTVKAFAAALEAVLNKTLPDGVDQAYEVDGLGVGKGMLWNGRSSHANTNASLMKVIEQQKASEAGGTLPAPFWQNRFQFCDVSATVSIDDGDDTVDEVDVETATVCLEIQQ

[3] = target: AMP-activated protein kinase, AMPK (Homo sapiens) (UniProt P54646+O43741+P54619+Q9UGJ0+Q9Y478+Q13131+Q9UGI9); test: AMP-dependent Kinase enzyme assay. An in vitro enzyme assay that detects ADP turnover that is directly proportional to AMPK activity. This uses naive AMPK that is activated during the assay with MK-8722; type: functional; conditions: 30 µM
[4] = target: Sialic acid-binding Ig-like lectin 9 (Homo sapiens) (UniProt Q9Y336); test: Hs-Siglec9 ALPHAscreen SOP 20170721; conditions: 10 µM
Trypanosoma cruzi = test: Trypanosoma cruzi phosphomannomutase and mannose-1-phosphate guanylyltransferase assay; type: functional; conditions: 10 µM
[5] = target: T2, Arginase-2, mitochondrial (Homo sapiens) (UniProt P78540); test: in vitro enzyme assay to detect the production of urea directly proportional to the activity of Arginase II; type: functional; conditions: 33.3 µM; also: in the data most compounds retested in dose-response had high values
T2 sequence (whole entry): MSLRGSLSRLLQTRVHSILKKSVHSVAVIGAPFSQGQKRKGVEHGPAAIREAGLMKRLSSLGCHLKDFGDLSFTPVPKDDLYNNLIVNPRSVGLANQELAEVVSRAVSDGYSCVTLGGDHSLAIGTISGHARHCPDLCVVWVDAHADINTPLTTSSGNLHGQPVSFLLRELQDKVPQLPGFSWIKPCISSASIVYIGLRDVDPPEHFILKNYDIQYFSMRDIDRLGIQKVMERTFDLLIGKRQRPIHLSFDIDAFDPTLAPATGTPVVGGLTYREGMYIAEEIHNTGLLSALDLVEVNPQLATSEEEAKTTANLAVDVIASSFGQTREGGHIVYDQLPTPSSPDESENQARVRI

[6] = target: T3, Proteasome subunit beta (Trypanosoma cruzi) (UniProt O96673); test: Trypanosoma cruzi proteasome chymotrypsin-like activity (TcProtChymo) assay.; also: in the data most compounds retested in dose-response had high values; type: functional; conditions: 9.37 µM
T3 sequence (whole entry): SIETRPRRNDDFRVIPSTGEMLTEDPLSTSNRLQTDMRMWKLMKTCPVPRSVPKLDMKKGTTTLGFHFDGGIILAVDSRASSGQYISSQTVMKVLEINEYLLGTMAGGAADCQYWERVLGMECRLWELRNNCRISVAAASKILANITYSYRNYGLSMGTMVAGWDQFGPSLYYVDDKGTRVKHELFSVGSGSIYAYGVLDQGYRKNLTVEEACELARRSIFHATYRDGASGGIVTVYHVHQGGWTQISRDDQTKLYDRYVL

Homo sapiens = species on record: Homo sapiens; test: To identify inhibition of the IFN signalling (Jak-Stat) pathway via expression of an eGFP reporter gene under the control of an IFN-stimulated response element (ISRE) containing MxA promoter.; type: functional; conditions: 30 µM
[7] = target: T4, Tyrosyl-tRNA synthetase, putative (Trypanosoma cruzi (strain CL Brener)) (UniProt Q4DSP6); test: Trypanosoma cruzi tyrosyl tRNA synthetase (TcYRS) _High Tyrosine SOP; type: functional; conditions: 30 µM; also: in the data most compounds retested in dose-response had high values
T4 sequence (whole entry): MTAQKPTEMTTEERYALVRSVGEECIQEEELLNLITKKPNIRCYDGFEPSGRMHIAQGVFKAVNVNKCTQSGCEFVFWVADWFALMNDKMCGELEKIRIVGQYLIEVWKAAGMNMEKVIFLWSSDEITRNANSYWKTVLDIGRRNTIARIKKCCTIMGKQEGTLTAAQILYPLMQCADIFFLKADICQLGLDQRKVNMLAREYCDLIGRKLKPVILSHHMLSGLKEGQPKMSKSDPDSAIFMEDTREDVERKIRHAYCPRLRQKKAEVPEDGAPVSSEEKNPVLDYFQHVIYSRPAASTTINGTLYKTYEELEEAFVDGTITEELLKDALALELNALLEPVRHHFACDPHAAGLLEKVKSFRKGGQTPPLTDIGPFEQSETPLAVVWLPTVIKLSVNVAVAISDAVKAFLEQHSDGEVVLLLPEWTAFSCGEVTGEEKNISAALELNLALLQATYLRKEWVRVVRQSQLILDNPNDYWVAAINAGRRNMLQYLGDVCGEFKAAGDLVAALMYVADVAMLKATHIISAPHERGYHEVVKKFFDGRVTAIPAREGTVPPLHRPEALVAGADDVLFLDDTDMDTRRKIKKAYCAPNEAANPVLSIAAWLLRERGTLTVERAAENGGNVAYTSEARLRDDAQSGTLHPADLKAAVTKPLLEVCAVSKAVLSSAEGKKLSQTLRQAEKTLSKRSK

[8] = target: T4, Tyrosyl-tRNA synthetase, putative (Trypanosoma cruzi (strain CL Brener)); test: Trypanosoma cruzi tyrosyl tRNA synthetase (TcYRS) SOP; type: functional; conditions: 30 µM
[9] = target: Chromo domain-containing protein 1 (Saccharomyces cerevisiae (strain ATCC 204508 / S288c) (Baker's yeast)) (UniProt P32657); test: ScCHD-1 Enzyme Inhibition Assay; type: functional; conditions: 30 µM; also: in the data most compounds retested in dose-response had high values
Chain of Chromo domain-containing protein 1 (Saccharomyces cerevisiae (strain ATCC 204508 / S288c) (Baker's yeast)) (P32657 whole entry, the tested form may be a part): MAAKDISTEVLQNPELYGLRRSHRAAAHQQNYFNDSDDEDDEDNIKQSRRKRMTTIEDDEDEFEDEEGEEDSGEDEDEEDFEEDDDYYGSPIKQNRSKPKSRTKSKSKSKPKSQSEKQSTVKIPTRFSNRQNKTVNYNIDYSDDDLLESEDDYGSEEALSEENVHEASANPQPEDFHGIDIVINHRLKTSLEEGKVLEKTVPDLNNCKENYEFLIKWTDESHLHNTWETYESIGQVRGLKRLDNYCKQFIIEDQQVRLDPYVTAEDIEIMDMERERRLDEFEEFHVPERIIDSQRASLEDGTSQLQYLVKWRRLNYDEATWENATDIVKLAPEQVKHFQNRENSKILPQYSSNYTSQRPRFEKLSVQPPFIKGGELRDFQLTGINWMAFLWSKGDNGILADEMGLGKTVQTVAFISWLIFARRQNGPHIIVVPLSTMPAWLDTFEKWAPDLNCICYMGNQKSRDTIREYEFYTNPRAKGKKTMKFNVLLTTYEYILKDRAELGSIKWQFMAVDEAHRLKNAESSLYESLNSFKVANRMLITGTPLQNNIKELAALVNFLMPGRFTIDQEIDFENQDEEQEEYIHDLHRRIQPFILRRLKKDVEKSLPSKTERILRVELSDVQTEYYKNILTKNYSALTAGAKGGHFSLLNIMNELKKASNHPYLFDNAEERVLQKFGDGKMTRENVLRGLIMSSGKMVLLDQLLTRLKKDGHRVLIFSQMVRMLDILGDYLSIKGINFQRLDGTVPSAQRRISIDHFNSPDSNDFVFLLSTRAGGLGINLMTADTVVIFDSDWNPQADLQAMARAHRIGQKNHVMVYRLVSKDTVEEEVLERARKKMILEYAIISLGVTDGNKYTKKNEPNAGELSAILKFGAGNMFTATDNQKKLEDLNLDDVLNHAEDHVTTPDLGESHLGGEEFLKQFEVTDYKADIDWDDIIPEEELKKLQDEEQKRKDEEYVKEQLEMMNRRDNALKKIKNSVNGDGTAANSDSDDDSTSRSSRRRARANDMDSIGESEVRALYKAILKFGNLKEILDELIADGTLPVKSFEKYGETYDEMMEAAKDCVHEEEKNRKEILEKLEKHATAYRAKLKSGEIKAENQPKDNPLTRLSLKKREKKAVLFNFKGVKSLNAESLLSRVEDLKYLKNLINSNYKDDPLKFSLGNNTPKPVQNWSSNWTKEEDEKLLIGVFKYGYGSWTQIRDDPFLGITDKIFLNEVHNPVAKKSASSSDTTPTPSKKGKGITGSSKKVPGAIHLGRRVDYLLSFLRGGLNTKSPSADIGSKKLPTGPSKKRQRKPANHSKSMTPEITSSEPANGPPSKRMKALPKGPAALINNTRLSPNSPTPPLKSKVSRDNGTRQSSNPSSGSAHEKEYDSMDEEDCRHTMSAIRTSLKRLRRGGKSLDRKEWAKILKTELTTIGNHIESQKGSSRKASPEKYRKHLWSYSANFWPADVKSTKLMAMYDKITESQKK

Chain of Sialic acid-binding Ig-like lectin 9 (Homo sapiens) (Q9Y336 whole entry): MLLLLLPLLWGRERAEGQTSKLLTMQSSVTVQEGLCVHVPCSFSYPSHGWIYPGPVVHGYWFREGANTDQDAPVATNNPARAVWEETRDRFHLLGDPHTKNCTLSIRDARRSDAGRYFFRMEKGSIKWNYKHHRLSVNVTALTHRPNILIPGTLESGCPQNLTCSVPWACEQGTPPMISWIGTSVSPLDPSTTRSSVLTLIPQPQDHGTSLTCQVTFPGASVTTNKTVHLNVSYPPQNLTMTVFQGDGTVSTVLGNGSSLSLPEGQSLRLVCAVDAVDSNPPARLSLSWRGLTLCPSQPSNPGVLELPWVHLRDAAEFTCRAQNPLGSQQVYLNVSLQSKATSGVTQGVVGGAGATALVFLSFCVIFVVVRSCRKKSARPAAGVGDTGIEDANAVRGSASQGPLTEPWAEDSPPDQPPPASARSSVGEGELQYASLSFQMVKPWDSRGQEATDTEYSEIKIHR
Chain of Protein translocase subunit SecA (Escherichia coli (strain K12)) (P10408 whole entry): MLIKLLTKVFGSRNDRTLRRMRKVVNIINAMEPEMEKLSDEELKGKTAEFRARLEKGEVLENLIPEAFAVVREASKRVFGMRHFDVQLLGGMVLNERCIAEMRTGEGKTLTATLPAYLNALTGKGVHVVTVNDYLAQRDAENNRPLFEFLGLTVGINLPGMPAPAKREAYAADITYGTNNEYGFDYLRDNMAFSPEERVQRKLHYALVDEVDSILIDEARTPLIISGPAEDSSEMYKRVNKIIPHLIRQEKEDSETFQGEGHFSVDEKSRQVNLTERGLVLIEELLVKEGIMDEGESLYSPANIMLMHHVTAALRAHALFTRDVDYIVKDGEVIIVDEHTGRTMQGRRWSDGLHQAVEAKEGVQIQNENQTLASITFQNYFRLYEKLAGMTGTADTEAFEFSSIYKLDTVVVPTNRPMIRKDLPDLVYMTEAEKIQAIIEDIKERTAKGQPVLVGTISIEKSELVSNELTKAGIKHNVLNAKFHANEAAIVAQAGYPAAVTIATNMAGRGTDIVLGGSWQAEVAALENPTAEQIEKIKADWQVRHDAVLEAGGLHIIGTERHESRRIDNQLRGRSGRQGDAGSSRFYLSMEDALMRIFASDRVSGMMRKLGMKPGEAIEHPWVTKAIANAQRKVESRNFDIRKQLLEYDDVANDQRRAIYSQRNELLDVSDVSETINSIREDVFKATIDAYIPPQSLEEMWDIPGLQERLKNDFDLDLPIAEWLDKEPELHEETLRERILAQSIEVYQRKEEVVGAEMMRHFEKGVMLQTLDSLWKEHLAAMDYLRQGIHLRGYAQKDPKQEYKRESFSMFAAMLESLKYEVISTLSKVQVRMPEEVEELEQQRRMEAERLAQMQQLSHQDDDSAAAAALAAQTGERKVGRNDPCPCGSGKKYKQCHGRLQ

Compound | Percent Effect [1] | Percent Effect [2] | Percent Effect [3] | Percent Effect [4] | Percent Effect (Trypanosoma cruzi) | Percent Effect [5] | Percent Effect [6] | Percent Effect (Homo sapiens) | Percent Effect [7] | Percent Effect [8] | Percent Effect [9]
CC(NC(=O)N(C)Cc1ccncc1)c1nncn1C (stereo unspecified) | -3.28% | 20.8% | 3.42% | 21% | 2.43% | 22.5% | 13.2% | -6.33% | 1.05% | 15.4% | -7.53%
COc1c(CNC(c2ccc(F)cc2)c2nccn2C)c(C)nn1C (stereo unspecified) | -4.41% | 23.7% | -3.24% | -2.7% | 10.9% | -0.383% | 13.4% | 10.1% | 9.31% | 29.3% | -12.6%
CCCC(=O)N1CC[C@@H]2[C@H](CC1)N(Cc1cccnc1)CCS2(=O)=O | -8.11% | 5.41% | 3.63% | -1.04% | -0.586% | 2.5% | 6.85% | 0.118% | 8.91% | 8.54% | -3.88%
O=C(c1cccs1)N1C[C@H]2CC[C@@]3(N=C(c4ccccc4)NC3=O)[C@H]2C1 | -1.64% | 7.79% | 0.0999% | 7.14% | -2.06% | -4.14% | 13.3% | 9.87% | 1.07% | 13.6% | -0.884%
Cc1ccc2c(c1)CCC21CCN(C(=O)CO)CC1 | -2.81% | 5.2% | -0.185% | 17.2% | 6.79% | -20.7% | 12.8% | 15.4% | 4.3% | 6.17% | -7.19%
CSc1ccc(-c2nc(CN3CCC(NC(C)=O)C3)c(C)o2)cc1 (stereo unspecified) | -6.31% | -5.41% | 0.887% | -0.709% | -4.25% | -3.33% | 2.93% | 18.4% | 4.76% | 7.32% | -1.88%
COc1ccc(-n2nnc(C(=O)NC(C)C)c2C2CC2)cc1 | -1.4% | 1.39% | -9.18% | 9.95% | 4.96% | 15% | 4.21% | 9.68% | 0% | 0% | -0.372%
O=C(c1cccn2ccnc12)N1CCCN(c2cccnn2)CC1 | -3.74% | -5.2% | 6.04% | 5.27% | 4.8% | 1.9% | -0.404% | -11.5% | 0.952% | 2.35% | -10.1%
Cc1cc(NS(=O)(=O)c2ccccc2F)ccc1-n1cccc1C(=O)O | -2.35% | 2.63% | 6.59% | 4.36% | -1.27% | -7.1% | 24.1% | -10.4% | -4.25% | 0% | -2.97%
CCc1nc(CC(=O)NCC(Cc2ccc(F)cc2)C(N)=O)cs1 (stereo unspecified) | -8.91% | 5.26% | -6.2% | 10.1% | 7.89% | -3.55% | -2.21% | 11.5% | 4.25% | 13% | -14.4%
COCc1cncc2c1CCN(C(=O)c1ccc(C)o1)C2 | -3.33% | 10.7% | 1.34% | -0.678% | -4.63% | -60% | 6.33% | -0.987% | 4.17% | 5% | -6.41%
